In ChEMBL document CHEMBL1961873, “Compounds: GSK PKIS; Assays: Nanosyn kinase panel” (2012):

Tests used:
[1] = biological target: T1, Inhibitor of nuclear factor kappa-B kinase subunit epsilon (Homo sapiens) (UniProt Q14164); settings: at 1 µM;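 further: reported values are averaged percent inhibition figures against human IKKε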
T1 sequence (whole entry): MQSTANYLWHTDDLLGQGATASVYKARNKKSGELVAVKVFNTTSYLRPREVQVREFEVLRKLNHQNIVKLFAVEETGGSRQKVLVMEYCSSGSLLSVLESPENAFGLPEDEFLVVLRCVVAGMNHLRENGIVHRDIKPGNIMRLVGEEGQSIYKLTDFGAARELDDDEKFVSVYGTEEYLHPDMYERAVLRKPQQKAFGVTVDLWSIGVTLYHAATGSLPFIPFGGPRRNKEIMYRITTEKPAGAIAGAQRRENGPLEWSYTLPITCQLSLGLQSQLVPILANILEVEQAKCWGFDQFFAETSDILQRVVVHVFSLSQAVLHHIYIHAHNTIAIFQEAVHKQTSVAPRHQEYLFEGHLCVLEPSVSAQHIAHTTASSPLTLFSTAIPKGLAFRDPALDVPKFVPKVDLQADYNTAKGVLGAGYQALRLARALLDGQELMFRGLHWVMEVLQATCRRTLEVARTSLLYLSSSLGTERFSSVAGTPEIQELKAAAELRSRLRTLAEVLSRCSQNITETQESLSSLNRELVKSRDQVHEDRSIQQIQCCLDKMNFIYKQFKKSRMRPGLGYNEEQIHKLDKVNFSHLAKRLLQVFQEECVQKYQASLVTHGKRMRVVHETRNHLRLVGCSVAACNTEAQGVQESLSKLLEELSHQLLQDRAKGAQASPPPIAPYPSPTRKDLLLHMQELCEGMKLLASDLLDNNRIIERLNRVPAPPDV

[2] = biological target: T2, Serine/threonine-protein kinase Nek1 (Homo sapiens) (UniProt Q96PY6); settings: at 0.1 µM
T2 sequence (whole entry): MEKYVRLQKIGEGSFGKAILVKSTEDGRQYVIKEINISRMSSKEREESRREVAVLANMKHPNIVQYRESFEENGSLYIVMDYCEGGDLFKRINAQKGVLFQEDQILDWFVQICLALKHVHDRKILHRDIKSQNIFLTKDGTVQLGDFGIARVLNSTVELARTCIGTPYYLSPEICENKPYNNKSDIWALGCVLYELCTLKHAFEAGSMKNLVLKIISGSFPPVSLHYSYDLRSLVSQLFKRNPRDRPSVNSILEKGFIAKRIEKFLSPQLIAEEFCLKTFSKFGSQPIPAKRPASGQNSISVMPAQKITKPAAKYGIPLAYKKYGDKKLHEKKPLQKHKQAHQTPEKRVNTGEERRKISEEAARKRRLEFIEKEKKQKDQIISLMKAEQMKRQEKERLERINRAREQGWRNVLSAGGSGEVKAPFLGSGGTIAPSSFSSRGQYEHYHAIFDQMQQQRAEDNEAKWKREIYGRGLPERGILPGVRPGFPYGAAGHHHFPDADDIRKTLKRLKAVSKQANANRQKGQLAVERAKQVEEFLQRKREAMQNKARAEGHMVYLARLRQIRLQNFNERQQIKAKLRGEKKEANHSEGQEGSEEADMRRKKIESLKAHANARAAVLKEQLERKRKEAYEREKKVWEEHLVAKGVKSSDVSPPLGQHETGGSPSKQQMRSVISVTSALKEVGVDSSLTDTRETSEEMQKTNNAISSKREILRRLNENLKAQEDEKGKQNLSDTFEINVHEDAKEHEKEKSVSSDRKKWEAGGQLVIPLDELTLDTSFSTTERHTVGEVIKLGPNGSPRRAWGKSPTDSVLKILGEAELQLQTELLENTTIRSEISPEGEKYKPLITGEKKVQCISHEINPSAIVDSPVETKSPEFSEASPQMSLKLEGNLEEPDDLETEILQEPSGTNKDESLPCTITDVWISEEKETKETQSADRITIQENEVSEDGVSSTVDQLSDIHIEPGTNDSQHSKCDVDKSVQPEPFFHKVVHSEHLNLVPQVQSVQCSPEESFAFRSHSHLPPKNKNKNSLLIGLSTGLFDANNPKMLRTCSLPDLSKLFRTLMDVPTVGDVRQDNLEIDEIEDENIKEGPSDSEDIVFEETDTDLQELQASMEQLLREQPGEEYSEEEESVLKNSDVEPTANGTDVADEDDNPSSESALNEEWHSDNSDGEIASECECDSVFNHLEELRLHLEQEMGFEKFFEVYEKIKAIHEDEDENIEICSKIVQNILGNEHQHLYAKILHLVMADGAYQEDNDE

[3] = biological target: T2, Serine/threonine-protein kinase Nek1 (Homo sapiens); settings: at 1 µM
[4] = biological target: T3, Serine/threonine-protein kinase Nek2 (Homo sapiens) (UniProt P51955); settings: at 0.1 µM
T3 sequence (whole entry): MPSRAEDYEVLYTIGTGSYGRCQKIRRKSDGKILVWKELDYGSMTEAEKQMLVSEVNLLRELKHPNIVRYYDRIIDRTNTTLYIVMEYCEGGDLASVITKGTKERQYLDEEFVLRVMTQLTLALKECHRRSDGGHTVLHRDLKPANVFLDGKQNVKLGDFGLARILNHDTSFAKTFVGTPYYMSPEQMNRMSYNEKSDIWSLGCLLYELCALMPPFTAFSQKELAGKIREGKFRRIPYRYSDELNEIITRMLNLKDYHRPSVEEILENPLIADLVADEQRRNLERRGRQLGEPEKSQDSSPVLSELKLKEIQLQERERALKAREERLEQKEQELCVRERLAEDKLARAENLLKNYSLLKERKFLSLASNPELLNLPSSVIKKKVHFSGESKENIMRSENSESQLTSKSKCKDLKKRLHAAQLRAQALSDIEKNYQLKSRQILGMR

[5] = biological target: T3, Serine/threonine-protein kinase Nek2 (Homo sapiens); settings: at 1 µM
[6] = biological target: Serine/threonine-protein kinase Nek6 (Homo sapiens) (UniProt Q9HC98); settings: at 0.1 µM
Serine/threonine-protein kinase Nek6 (Homo sapiens), sequence (Q9HC98 whole entry): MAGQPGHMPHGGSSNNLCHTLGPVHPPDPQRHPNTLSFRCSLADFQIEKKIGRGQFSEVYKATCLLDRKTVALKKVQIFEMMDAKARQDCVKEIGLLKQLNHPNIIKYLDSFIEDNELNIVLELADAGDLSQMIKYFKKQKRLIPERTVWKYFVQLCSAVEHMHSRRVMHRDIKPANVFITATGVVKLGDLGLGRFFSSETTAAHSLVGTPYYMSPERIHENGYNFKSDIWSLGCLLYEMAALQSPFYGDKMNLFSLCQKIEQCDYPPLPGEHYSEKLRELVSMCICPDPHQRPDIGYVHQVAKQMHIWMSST

[7] = biological target: Serine/threonine-protein kinase Nek6 (Homo sapiens) (UniProt Q9HC98); settings: at 1 µM
[8] = biological target: Serine/threonine-protein kinase Nek7 (Homo sapiens) (UniProt Q8TDX7); settings: at 0.1 µM
Serine/threonine-protein kinase Nek7 (Homo sapiens), sequence (Q8TDX7 whole entry, looked up): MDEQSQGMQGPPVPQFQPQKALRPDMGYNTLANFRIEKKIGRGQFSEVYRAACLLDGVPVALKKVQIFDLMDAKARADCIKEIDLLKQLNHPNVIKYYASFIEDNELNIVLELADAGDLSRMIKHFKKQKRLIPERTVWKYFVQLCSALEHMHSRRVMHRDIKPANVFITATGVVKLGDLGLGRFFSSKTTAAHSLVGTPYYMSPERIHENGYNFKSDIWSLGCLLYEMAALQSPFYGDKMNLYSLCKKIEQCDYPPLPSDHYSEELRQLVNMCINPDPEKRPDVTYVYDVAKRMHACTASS

[9] = biological target: Serine/threonine-protein kinase Nek7 (Homo sapiens) (UniProt Q8TDX7); settings: at 1 µM
[10] = biological target: T4, Serine/threonine-protein kinase Nek9 (Homo sapiens) (UniProt Q8TD19); settings: at 0.1 µM
T4 sequence (whole entry): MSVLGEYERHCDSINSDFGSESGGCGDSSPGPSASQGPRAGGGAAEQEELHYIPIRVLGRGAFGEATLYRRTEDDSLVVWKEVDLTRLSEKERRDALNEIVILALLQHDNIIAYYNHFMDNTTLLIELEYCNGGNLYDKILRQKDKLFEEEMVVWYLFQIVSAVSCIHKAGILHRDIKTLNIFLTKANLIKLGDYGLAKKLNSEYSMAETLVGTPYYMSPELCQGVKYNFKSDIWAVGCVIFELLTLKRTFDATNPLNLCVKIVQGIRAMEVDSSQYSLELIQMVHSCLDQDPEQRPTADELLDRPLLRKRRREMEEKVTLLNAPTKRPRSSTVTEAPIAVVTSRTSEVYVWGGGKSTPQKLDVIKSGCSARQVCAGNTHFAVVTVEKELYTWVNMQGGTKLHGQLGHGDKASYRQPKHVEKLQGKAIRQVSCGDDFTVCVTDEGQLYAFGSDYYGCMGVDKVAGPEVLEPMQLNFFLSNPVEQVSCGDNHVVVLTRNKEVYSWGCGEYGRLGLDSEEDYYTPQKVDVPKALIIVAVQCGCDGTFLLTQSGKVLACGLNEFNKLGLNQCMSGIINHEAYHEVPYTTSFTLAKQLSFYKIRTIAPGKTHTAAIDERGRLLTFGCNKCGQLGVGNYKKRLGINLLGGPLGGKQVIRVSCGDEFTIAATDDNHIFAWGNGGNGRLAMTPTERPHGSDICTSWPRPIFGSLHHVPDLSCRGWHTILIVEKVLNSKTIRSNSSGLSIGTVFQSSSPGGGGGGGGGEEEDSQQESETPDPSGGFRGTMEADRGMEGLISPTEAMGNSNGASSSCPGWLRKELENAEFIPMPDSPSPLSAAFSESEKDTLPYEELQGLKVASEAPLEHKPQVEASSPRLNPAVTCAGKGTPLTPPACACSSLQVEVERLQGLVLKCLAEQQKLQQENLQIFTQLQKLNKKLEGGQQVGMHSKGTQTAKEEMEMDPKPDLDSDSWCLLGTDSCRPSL

[11] = biological target: T4, Serine/threonine-protein kinase Nek9 (Homo sapiens); settings: at 1 µM
[12] = biological target: Serine/threonine-protein kinase PLK1 (Homo sapiens) (UniProt P53350); settings: at 0.1 µM
Serine/threonine-protein kinase PLK1 (Homo sapiens), sequence (P53350 whole entry): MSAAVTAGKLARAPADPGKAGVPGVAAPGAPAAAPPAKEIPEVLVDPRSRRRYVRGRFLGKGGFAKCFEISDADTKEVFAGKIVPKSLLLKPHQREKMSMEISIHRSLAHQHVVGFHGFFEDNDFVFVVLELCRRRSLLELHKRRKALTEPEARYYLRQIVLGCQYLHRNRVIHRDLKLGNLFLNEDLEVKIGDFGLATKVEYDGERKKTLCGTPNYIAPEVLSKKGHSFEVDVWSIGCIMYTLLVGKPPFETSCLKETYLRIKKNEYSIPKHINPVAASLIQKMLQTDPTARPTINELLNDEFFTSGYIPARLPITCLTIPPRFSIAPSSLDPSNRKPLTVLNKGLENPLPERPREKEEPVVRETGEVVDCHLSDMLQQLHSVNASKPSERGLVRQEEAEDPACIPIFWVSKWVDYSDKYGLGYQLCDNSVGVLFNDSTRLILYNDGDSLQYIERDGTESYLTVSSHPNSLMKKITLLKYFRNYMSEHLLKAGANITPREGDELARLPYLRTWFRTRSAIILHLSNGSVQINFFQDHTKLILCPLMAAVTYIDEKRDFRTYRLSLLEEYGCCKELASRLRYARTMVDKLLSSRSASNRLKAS

[13] = biological target: Serine/threonine-protein kinase PLK1 (Homo sapiens) (UniProt P53350); settings: at 1 µM
[14] = biological target: T5, Dual specificity protein kinase TTK (Homo sapiens) (UniProt P33981); settings: at 0.1 µM
T5 sequence (whole entry): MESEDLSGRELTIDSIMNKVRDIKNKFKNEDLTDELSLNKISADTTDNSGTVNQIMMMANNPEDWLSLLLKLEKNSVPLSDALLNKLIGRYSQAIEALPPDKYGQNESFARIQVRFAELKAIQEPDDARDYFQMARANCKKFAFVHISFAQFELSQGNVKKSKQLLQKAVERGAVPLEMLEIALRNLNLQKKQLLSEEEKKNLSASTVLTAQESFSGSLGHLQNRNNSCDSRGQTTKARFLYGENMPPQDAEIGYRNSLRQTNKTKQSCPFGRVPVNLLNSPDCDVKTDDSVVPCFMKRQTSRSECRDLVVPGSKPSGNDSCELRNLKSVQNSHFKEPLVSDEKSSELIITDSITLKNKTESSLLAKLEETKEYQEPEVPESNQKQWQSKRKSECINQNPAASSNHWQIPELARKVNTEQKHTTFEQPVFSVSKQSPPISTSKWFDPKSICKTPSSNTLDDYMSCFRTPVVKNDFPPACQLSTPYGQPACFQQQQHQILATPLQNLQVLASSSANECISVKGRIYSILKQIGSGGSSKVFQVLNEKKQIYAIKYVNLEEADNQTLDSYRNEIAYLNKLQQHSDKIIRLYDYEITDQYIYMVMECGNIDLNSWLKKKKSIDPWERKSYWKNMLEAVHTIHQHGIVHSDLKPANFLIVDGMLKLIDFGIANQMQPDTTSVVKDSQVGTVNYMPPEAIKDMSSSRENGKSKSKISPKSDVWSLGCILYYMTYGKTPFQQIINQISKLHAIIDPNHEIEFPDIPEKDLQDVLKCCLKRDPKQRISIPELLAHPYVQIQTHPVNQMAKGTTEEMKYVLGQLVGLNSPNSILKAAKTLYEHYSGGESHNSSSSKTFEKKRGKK

[15] = tested on: T6, Receptor-type tyrosine-protein kinase FLT3 (Homo sapiens), P36888 [D835Y]; settings: at 1 µM
T6 sequence (whole entry): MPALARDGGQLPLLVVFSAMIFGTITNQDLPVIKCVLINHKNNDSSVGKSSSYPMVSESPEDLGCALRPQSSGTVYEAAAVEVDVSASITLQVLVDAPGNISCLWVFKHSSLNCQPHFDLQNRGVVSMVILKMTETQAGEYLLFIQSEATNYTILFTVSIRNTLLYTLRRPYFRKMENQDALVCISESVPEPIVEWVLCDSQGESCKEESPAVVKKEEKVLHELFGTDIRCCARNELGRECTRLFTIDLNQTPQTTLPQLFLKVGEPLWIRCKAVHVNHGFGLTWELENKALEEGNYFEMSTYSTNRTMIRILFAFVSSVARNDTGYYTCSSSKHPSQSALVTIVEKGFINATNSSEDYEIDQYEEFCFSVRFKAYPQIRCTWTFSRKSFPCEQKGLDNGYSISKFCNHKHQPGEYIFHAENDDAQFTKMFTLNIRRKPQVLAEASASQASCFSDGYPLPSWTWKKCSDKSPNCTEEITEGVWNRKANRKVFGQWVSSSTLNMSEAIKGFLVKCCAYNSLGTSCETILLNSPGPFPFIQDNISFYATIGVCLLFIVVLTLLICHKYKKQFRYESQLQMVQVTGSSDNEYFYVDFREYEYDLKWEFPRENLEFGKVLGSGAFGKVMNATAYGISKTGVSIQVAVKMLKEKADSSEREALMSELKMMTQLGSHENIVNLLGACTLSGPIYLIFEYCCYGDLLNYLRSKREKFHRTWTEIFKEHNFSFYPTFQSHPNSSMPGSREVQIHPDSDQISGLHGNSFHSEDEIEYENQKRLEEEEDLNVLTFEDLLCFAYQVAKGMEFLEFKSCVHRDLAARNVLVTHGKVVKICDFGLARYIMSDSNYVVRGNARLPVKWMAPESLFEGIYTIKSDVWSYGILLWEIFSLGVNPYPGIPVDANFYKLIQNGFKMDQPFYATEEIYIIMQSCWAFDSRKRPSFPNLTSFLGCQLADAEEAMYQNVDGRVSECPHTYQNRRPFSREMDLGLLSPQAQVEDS

[16] = biological target: Vascular endothelial growth factor receptor 3 (Homo sapiens) (UniProt P35916); settings: at 0.1 µM
Vascular endothelial growth factor receptor 3 (Homo sapiens), sequence (P35916 whole entry): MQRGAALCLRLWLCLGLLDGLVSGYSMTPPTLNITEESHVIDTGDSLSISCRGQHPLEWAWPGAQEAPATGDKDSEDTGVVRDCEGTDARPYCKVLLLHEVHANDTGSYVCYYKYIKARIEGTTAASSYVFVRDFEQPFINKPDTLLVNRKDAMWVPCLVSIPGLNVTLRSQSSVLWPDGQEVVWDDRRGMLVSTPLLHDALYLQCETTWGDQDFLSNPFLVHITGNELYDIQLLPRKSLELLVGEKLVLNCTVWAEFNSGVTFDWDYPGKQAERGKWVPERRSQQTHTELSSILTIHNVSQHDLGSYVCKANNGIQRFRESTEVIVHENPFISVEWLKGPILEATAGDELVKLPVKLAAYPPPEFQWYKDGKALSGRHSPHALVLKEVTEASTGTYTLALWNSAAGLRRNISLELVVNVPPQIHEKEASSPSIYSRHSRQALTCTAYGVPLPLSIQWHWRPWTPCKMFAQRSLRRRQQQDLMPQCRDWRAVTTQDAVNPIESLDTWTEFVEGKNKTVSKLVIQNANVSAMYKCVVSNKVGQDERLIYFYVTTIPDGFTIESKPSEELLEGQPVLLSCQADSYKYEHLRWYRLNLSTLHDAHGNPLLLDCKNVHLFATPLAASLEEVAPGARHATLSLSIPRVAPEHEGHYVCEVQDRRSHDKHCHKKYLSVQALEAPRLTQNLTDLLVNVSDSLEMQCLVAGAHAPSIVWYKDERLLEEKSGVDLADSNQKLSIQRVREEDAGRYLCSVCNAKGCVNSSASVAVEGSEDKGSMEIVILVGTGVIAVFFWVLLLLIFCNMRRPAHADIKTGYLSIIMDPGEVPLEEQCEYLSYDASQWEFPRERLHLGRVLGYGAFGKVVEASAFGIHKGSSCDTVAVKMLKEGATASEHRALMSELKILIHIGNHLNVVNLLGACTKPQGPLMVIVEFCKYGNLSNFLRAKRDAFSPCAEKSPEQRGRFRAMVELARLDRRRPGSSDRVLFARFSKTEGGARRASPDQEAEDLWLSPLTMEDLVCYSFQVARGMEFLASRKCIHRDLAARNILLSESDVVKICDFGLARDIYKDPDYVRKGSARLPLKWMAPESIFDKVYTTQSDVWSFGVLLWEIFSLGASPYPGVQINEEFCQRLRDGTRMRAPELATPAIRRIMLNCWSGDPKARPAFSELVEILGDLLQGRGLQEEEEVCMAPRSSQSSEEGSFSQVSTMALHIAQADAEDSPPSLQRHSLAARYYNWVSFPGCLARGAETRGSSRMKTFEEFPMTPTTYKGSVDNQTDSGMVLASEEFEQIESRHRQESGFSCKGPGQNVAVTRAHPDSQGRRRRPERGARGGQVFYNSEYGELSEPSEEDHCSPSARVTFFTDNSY

[17] = biological target: Vascular endothelial growth factor receptor 3 (Homo sapiens) (UniProt P35916); settings: at 1 µM
[18] = biological target: Macrophage colony-stimulating factor 1 receptor (Homo sapiens) (UniProt P07333); settings: at 0.1 µM
Macrophage colony-stimulating factor 1 receptor (Homo sapiens), sequence (P07333 whole entry): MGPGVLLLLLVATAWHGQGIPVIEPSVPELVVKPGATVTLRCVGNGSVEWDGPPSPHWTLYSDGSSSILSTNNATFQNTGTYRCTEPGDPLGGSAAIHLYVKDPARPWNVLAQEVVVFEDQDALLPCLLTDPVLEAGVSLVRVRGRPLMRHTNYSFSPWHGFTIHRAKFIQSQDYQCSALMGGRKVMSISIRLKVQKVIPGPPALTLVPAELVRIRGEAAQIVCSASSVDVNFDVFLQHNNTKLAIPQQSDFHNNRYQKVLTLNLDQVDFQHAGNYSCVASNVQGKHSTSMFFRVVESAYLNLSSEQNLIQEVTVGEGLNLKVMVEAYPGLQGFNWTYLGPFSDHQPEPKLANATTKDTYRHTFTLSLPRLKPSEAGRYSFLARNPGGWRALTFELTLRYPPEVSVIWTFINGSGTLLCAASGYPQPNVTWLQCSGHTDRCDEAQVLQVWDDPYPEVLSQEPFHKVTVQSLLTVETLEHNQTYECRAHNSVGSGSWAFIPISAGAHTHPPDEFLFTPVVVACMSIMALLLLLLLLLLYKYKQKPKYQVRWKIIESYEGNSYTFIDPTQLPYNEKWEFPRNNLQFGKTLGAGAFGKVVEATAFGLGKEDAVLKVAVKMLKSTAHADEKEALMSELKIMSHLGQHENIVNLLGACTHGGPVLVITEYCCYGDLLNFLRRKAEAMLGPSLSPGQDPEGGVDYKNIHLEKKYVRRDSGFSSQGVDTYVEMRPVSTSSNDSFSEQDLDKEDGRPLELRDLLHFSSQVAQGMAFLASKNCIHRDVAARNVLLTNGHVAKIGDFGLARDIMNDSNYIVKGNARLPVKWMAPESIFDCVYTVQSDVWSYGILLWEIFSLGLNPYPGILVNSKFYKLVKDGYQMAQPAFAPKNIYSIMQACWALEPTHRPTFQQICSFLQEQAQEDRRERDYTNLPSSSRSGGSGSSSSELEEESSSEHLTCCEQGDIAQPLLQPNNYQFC

[19] = biological target: Macrophage colony-stimulating factor 1 receptor (Homo sapiens) (UniProt P07333); settings: at 1 µM
[20] = biological target: Tyrosine-protein kinase Fyn (Homo sapiens) (UniProt P06241); settings: at 0.1 µM
Tyrosine-protein kinase Fyn (Homo sapiens), sequence (P06241 2-537 limits assumed): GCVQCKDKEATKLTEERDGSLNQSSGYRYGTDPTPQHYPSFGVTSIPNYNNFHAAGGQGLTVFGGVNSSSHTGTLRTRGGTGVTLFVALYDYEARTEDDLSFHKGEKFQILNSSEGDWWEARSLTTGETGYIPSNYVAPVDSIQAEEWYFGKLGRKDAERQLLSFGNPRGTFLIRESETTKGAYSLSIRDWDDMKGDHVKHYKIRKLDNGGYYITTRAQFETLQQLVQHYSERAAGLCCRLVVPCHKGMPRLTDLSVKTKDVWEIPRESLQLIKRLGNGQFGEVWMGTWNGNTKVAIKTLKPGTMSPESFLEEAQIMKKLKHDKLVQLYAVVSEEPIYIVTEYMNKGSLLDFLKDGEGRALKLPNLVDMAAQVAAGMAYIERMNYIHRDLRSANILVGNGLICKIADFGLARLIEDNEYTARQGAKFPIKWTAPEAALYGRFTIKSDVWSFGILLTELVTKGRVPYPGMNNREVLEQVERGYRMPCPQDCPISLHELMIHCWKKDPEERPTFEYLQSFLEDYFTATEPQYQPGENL

CCS(=O)(=O)c1ccc(OC)c(Nc2ncc(-c3cccc(C(C)=O)c3)o2)c1
inhibition [1]: 5.1% | inhibition [2]: 1.59% | inhibition [3]: 4.9% | inhibition [4]: 3.34% | inhibition [5]: 2.2% | inhibition [6]: 3.06% | inhibition [7]: 3.18% | inhibition [8]: 2.79% | inhibition [9]: 3.24% | inhibition [10]: 5.45% | inhibition [11]: 3.45% | inhibition [12]: 2.42% | inhibition [13]: 2.98% | inhibition [14]: 5.81% | inhibition [15]: 87.2% | inhibition [16]: 10.7% | inhibition [17]: 47.3% | inhibition [18]: 10.2% | inhibition [19]: 34.7% | inhibition [20]: 26.4%
